Source: PubChem
RXFP1 antag = qHTS Assay for Antagonists of the Relaxin Receptor RXFP1; 350,000 tested, 0.59% active; activity change, negative = inhibition, % at 57.5 µM; AID 1259400, 2018; HEK293-RXFP1, relaxin-stimulated cAMP HTRF, 30 min; active compounds read low;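 active means activity change of -60% or lower, but not beyond a set lower limit; inconclusive means change between -60% and -40%, or beyond the set limit; inactive means change above -40%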
Target sequence (Q9HBX9 whole entry, looked up): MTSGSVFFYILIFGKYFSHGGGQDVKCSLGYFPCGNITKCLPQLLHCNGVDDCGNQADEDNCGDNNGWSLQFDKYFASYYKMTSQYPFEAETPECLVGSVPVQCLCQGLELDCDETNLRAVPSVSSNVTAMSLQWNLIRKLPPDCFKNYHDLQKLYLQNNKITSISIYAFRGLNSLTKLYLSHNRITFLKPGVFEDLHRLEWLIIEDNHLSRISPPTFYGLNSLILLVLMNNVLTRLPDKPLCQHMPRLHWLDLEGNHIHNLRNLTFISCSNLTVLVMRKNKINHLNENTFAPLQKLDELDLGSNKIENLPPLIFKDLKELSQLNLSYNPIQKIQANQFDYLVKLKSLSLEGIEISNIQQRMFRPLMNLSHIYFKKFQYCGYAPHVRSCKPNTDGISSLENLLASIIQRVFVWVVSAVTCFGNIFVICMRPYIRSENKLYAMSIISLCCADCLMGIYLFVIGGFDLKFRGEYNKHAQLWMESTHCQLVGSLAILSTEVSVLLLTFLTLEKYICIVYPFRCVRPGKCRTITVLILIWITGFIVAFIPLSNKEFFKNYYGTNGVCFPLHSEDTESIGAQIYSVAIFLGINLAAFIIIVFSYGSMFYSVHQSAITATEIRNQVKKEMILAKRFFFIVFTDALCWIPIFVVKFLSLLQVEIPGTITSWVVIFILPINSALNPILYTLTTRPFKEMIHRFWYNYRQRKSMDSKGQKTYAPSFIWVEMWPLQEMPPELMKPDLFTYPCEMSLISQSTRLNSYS
gsp antag = qHTS for Antagonists of gsp, the Etiologic Mutation Responsible for Fibrous Dysplasia/McCune-Albright Syndrome: qHTS. gsp-mutant cells, cAMP HTRF, 30 min. Potency, µM (highest dose often 76.9 µM), most hits filed as inhibitors. 340,000 tested, 0.4% active. AID 624288, 2012; calls by dose curve; cell line not stated here;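 further: intracellular cAMP measured with PDE inhibitor Ro 20-1724 present during compound exposure; nearly all actives have a fitted effect of over 65% in size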
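Cells in G418 medium, seeded 16-24 h, 37C; buffer exchange to DPBS + 1 mM CaCl2, 0.5 mM MgCl2, 0.05% BSA; cpds in DMSO + […] (300 uM stock), 30 min 37C; HTRF cAMP detection.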
RXFP1 ag = qHTS Assay for Agonists of the Relaxin Receptor RXFP1; Relaxin receptor 1 (Homo sapiens), Q9HBX9; AID 2676, 2010; Potency, µM (highest dose often 57.5 µM), hits mostly activators; HEK293T-RXFP1 cAMP TR-FRET, 30 min; response scale: percent of porcine relaxin response, buffer zero; 370,000 tested, 0.3% active; active means well fitted activation curve with a large enough effect; inconclusive means small, poorly fitted or top-dose-only effect; further: nearly all actives have a fitted effect of over 60% in size
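HEK293T cells stably expressing RXFP1 were pretreated with the PDE4 inhibitor Ro 20174, exposed to compounds for 30 min at 37C, lysed, and cAMP was read by TR-FRET. Data normalized to buffer (basal) and 29 nM porcine relaxin (100%).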
gsp ag = qHTS for Agonist of gsp, the Etiologic Mutation Responsible for Fibrous Dysplasia/McCune-Albright Syndrome: qHTS; gsp mutant cells, cAMP HTRF, 30 min; Potency, µM (highest dose often 76.9 µM), hits mostly activators; 340,000 tested, 0.13% active; AID 624287, 2012; active means well fitted activation curve with a large enough effect; inconclusive means small, poorly fitted or top-dose-only effect, or another doubt; inactive means no such curve, though single readings can be large or run the other way; cell line not stated here;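 further: phosphodiesterase inhibitor Ro 20-1724 added with compounds to block cAMP breakdown; nearly all actives have a fitted effect of over 60% in size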
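Cells stably selected in G418 were plated at 2000/well, grown 16-24 hr, then given compounds in DMSO with the PDE inhibitor […] (300 uM solution added) for 30 min at 37C; cAMP was read by HTRF.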
Large screens that a line does not name were inactive; ! = not active in a repeat. Only some compounds are listed: those with a hit (about 0.9% of all), similar ones and a draw of the others.

COc1ccc(/C=C2/SC(=S)N(CCC(=O)O)C2=O)cc1	none
COc1ccc(/C=C2\SC(=S)N(NS(=O)(=O)c3ccc(C)cc3)C2=O)c(OC)c1	gsp antag 50.1µM
CCOc1ccc(/C=C2\SC(=S)N(NS(=O)(=O)c3ccccc3)C2=O)cc1OC	none
Cc1ccc(-c2nn(-c3ccccc3)cc2/C=C2\SC(=S)N(CC(=O)O)C2=O)cc1	gsp antag inconclusive
COc1ccc(CCNC(=O)C(=O)NCC(c2cccs2)S(=O)(=O)c2ccc(F)cc2)cc1 (stereo unspecified)	none (no result: RXFP1 antag, gsp antag, gsp ag)
CC1=CC2=NC(=O)/C(=C\c3ccc(OC(=O)c4ccco4)cc3)C(=N)N2O1	none
Cc1cc2c(c(=O)n1Cc1ccccc1)C1O[C@](c3ccsc3)(Cc3cc(C#N)ccc31)O2	none (no result: RXFP1 antag, gsp antag, gsp ag)
CCNC(=S)N1CCN(c2nc(-c3ccc(F)cc3)cs2)CC1	gsp antag 35µM
COc1ccc(Oc2ccc(/C=C/C(=O)c3ccc(O)cc3)cc2[N+](=O)[O-])cc1	RXFP1 antag -64
COc1ccccc1N1CCN(C(=O)c2cc3c(C)nc4ccccc4c3o2)CC1	RXFP1 antag -62
O=C(Cc1ccc(Br)c2ccccc12)N/N=C/c1ccccn1	RXFP1 antag inconclusive, gsp antag 25µM
CCN(CC)CCN(C(=O)c1ccc([N+](=O)[O-])cc1)c1nc2c(OC)cccc2s1	gsp ag 12.6µM
C=CCc1cc(Cl)ccc1OCCNCCOC	RXFP1 antag -81
Nc1cc(=O)[nH]c(SC/C=C/c2ccccc2)n1	none
CCOc1ccc(CCNC(=O)CCc2c(C)nc3cc(-c4ccccc4OC)nn3c2C)cc1	none (no result: gsp antag, gsp ag)
O=C(N/N=C/c1ccc(OC(F)F)cc1)c1ccc(CSc2nc3ccccc3[nH]2)cc1	RXFP1 antag inconclusive, gsp antag 8.9µM
O=C(O)c1cc(-c2cccs2)nc2ccc(F)cc12	RXFP1 ag inconclusive, gsp ag 25.1µM
CN1CC(=O)NC1=N	none (no result: gsp antag, RXFP1 ag, gsp ag)
COc1cc2nc(Nc3ccc(C)c(C)c3)nc(N)c2cc1OC	RXFP1 antag -110!
Cc1c(C(=O)OCc2ccccc2)[nH]c2c1C(=O)CC(c1ccc(N(C)C)cc1)C2 (stereo unspecified)	none (no result: gsp antag, gsp ag)
COc1cc(/C=C2/C(=O)c3cccc([N+](=O)[O-])c3C2=O)c(Br)cc1O	gsp antag 35.5µM
CCC1CN(C(=O)N2CCC(C(=O)NCCCc3ccccc3)CC2)c2ccccc2O1 (stereo unspecified)	none (no result: gsp antag, gsp ag)
CCOc1ccc(CNC(=O)c2oc3c(c2C)-c2nn(Cc4cccc(Cl)c4)cc2CC3)cc1	RXFP1 antag -78 (no result: gsp antag, gsp ag)
Cc1ccc(NCc2nc3ccccc3n2CCOc2ccccc2)cc1	RXFP1 antag -62!
CCCCCC[N+](C)(C)CCSSCC[N+](C)(C)CCCCCC	none
Cc1ccccc1CCNC(=O)c1ccc2c(c1)c(C)c(C)n2Cc1ccccc1	none (no result: gsp antag, gsp ag)
CCn1c(/C=C/c2cc[n+](C)cc2)nc2ccccc21	RXFP1 ag 28µM, gsp ag inconclusive
C#C[C@]1(O)CCC2C3CCC4=CC(=O)CC[C@@H]4C3CC[C@@]21C (stereo partly specified)	none (no result: RXFP1 antag, gsp ag)
Cc1cc(C)n2nc(C(=O)N3CCN(c4ccc([N+](=O)[O-])cc4)CC3)nc2n1	gsp antag 11µM (no result: RXFP1 antag)
CC1=CSC2=NC(=O)/C(=C/c3cccc(OC(=O)c4ccco4)c3)C(=N)N12	RXFP1 antag -80.0
c1ccc(C(O[C@H]2CCCN(CCc3ccc4c(c3)OCO4)C2)c2ccccc2)cc1	RXFP1 antag -62 (no result: gsp antag, RXFP1 ag, gsp ag)
Cc1ccc(C(C)(C)C)cc1S(=O)(=O)Nc1cccc(C(=O)N2CCN(c3ccccn3)CC2)c1	RXFP1 antag inconclusive, gsp antag 40µM
O=C(CC1C(=O)N(c2ccccc2)C(=O)N1Cc1ccc2c(c1)OCO2)Nc1ccccc1 (stereo unspecified)	none (no result: RXFP1 antag, gsp antag, gsp ag)
CCN=c1sc2ccccc2n1CC(O)COc1ccccc1 (stereo unspecified)	RXFP1 antag -68
CC(C)(C)c1ccc(C(=O)Nc2ccc3nc(SCC(=O)N4CCCC4)sc3c2)cc1	RXFP1 antag -101 (no result: gsp antag, gsp ag)
Cc1nc2ccc(S(=O)(=O)CCC(=O)Nc3ccc(C)c(C)c3)cc2s1	none (no result: gsp antag, gsp ag)
